We go through 40 compounds from PubChem BioAssay.

For some assays here: Results with a measured potency or affinity are listed apart. Activity calls are given as the source filed them. Unless noted, cut-off not given; nearly all actives show IC50 up to about 0.98 µM.

Tested on in one assay: not listed separately
The experiment in a line: inhibition of 3D7 malaria parasite growth – strain 3D7 (AID 2306; call rule not given here;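 further: 0% = DMSO wells and 100% = chloroquine plus artemisinin control wells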). Particulars: P. falciparum 3D7 erythrocytic growth, LDH absorbance, 72 h; at 2 µM; stronger effect = higher value.
For `CN(C)CCCNCc1ccc(-c2ccc(C(F)(F)F)cc2)cc1`, the growth inhibition is 96% (active).

Regarding `Fc1ccccc1COc1ccc(Nc2ncnc3ccc(-c4nnc(C(F)(F)F)o4)cc23)cc1Cl`, the growth inhibition was 100% (active).

`O=C(Nc1ccc([N+](=O)[O-])cc1)c1nn(-c2ccccc2)cc1N=Cc1cccc(O)c1`: the growth inhibition is 98% (active).

As to `Cc1cccc2[nH]c(-c3ccc(-c4ccc(NC(=O)N[C@@H]5C[C@H]5c5ccccc5)cc4)cc3)nc12`, the growth inhibition was 96% (active).

Take `O=c1cc(NCCCCNCc2ccc(Br)c(Br)c2)[nH]c2ccccc12`: the growth inhibition is 98% (active).

Take `O=S1N=C(NCCCN(Cc2cccs2)c2ccccn2)C(NCc2ccccc2)=N1` (stereo not given): the growth inhibition was 92% (active).

Consider `COc1ccccc1NC(=O)NC1CCN(CCCCCNC(=O)/C=C/c2ccc(Cl)c(Cl)c2)CC1`, for which the growth inhibition is 100% (active).

For `CC(=O)Oc1cc(C)ccc1C1CCN(CCCCNC(=O)c2ccc(-c3ccc(C(F)(F)F)cc3)cc2)CC1`, the growth inhibition is 100% (active).

Regarding `O=c1cc(NCCCNCc2csc(Br)c2Sc2ccc(Cl)cc2)[nH]c2ccccc12`, the growth inhibition was 95% (active).

Regarding `Cc1cccc2[nH]c(-c3ccc(-c4cccc(NC(=O)Nc5ccsc5)c4)s3)nc12`, the growth inhibition was 100% (active).

Regarding `CCCCCCP(=O)(COc1ccc(CCN(CC(O)COc2cccc3[nH]c(C(N)=O)cc23)CC(O)COc2cccc3[nH]c(C(N)=O)cc23)cc1)OCCCC` (stereo not given), the growth inhibition was 99% (active).

`COc1ccc(-c2csc3ncnc(Cl)c23)cc1`: the growth inhibition is 96% (active).

For `C[C@H](Cc1ccc(Oc2ccc(C[C@@H](C)NC[C@H](O)c3cccc(Cl)c3)cc2)cc1)NC[C@H](O)c1cccc(Cl)c1`, the growth inhibition was 100% (active).

Regarding `CCCCCCCN1CC[C@@H](CCCc2ccnc3ccc(OCCN4CCNCC4)cc23)[C@@H](CC)C1`, the growth inhibition is 101% (active).

For the compound `O=C(Cc1ccc(-c2ccccc2)cc1)N[C@H]1CCN(Cc2ccc(OCCCN3CCCCC3)cc2)C1`, the growth inhibition is 99% (active).

Consider `Cc1cc(C)n(-c2nc(Nc3cccc(C(F)(F)F)c3)nc(-n3nc(C)cc3C)n2)n1`, for which the growth inhibition is 99% (active).

Turning to `O=C(NCc1cccc(F)c1)Nc1cccc(-c2ccc(-c3nc4ccc(F)cc4[nH]3)cc2)c1`, the growth inhibition was 84% (active).

As for `NC(=O)C1CCN(Cc2cccc(-c3ccc(-c4nc5ccc(C(F)(F)F)cc5[nH]4)cc3)c2)CC1`, the growth inhibition was 100% (active).

`CCCC[C@@H](C(=O)NCCc1ccc(Cl)cc1)N1C(=O)CCC1C(=O)Nc1ccc(Cl)c(Cl)c1` (stereo not given in full): the growth inhibition is 95% (active).

In the case of `Nc1ncc(-c2ccc(F)cc2)c2ccc(-c3cccc(F)c3)cc12`, the growth inhibition was 99% (active).

For `c1ccc(CCNCc2ccc(-c3cccc(-c4nc5ccccc5[nH]4)c3)cc2)nc1`, the growth inhibition was 100% (active).

With `CCCCN1CCN(CCCCNc2c3ccccc3nc3ccccc23)CC1`, the growth inhibition was 100% (active).

Turning to `CCCCCCN1CCCN(Cc2ccc(C(=O)Nc3ccc(Cl)cc3)cc2)CC1`, the growth inhibition is 89% (active).

`COc1ccc(-c2cccc(NC(=O)c3ccc(C#N)cc3)c2)cc1CN1CCCN(C)CC1`: the growth inhibition is 101% (active).

As to `CCCCCN1CCCC(NS(=O)(=O)c2ccc(C(=O)Nc3ccc(C(F)(F)F)cc3)cc2)C1` (stereo not given), the growth inhibition is 98% (active).

As to `Cc1cc(O)c(CN(C)Cc2ccc(N(C)C)cc2)cc1C(C)C`, the growth inhibition is 100% (active).

As to `CNC(=O)CSc1nnc(-c2ccc(C)cc2)c(-c2ccc(C)cc2)n1`, the growth inhibition was 94% (active).

Turning to `Cc1cc(C)c(NC(=O)NC2CCN(CCCCCNC(=O)/C=C/c3ccc(Cl)c(Cl)c3)CC2)c(C)c1`, the growth inhibition is 103% (active).

Turning to `Cn1c(=O)n(C)c2cc(CNCCNc3ccnc4cc(Cl)ccc34)ccc21`, the growth inhibition was 101% (active).

Take `CC(OC(=O)c1ccc(C(=O)NCC2CC2)cc1)C(C)(C)C` (stereo not given): the growth inhibition is 93% (active).

As to `CCc1c(CCNCCCCCCNCCc2ccc([N+](=O)[O-])cc2)ccc(O)c1O`, the growth inhibition is 94% (active).

For the compound `CS(=O)(=O)c1ccc(CCNCc2ccc(-c3cccc(-c4nc5ccccc5[nH]4)c3)cc2)cc1`, the growth inhibition was 100% (active).

On to `CC[C@H](C)CNC(=O)c1cncc(-c2cccc(CNCCCc3ccccc3)c2)c1`, for which the growth inhibition is 95% (active).

With `Cc1cccc2[nH]c(-c3ccc(-c4cccc(NC(=O)c5ccncc5)c4)cc3)nc12`, the growth inhibition was 98% (active).

On to `Cc1cc2nc(/N=C(\N)NC(=O)NC3CCCCC3)nc(C)c2cc1C`, for which the growth inhibition is 94% (active).

As for `CN1CCN(CCCN(Cc2ccc(-c3cccc(CNC4CCCC4)c3)cc2)C(=O)/C=C/c2ccccc2)CC1`, the growth inhibition is 100% (active).

In the case of `CCNc1cc(C(=O)N[C@@H](Cc2ccccc2)[C@H](O)CNC2CCC(C(C)(C)C)CC2)cc(N2CCCC2=O)c1` (stereo not given in full), the growth inhibition is 98% (active).

In the case of `CC(=O)Nc1ccc(C(=O)Nc2ccc(-c3cccc(-c4nc5ccccc5[nH]4)c3)cc2)cn1`, the growth inhibition was 99% (active).

Consider `Cc1cc2c(cc1C(F)(F)F)N(C(=O)Nc1cccc(C(=O)NC3CCN(Cc4ccccc4)CC3)c1)CC2`, for which the growth inhibition was 91% (active).

For the compound `Fc1ccc2nc(-c3cccc(-c4cccc(CNCCc5ccncc5)c4)c3)[nH]c2c1`, the growth inhibition is 100% (active).

The target in another assay is Calcium-dependent protein kinase 1 (Plasmodium falciparum (isolate 3D7)) (UniProt P62344). The experiment in a line: PfCDPK1 kinase inhibitors, biochemical, TCAMS library (AID 1159585).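 Further: inhibitors leave more ATP so luminescence rises with inhibition.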 Particulars: recombinant PfCDPK1, Kinase-Glo ATP depletion luminescence.
Chain of Calcium-dependent protein kinase 1 (Plasmodium falciparum (isolate 3D7)) (P62344 whole entry, looked up): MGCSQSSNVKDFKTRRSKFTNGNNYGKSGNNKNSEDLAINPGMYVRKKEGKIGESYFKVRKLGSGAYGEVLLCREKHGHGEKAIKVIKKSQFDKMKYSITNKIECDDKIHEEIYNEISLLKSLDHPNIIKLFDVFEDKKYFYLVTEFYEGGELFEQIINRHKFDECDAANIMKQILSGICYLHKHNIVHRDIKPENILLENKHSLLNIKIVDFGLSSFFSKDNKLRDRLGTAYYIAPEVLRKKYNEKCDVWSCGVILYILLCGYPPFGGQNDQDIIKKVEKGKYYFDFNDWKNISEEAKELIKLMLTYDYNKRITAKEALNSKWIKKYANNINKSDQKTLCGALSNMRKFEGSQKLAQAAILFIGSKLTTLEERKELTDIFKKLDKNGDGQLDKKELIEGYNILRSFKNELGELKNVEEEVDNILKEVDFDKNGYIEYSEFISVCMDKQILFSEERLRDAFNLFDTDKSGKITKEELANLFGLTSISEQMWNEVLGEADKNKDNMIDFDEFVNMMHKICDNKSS
`CN(C)CCCNCc1ccc(-c2ccc(C(F)(F)F)cc2)cc1`: the result was inactive.

Consider `Fc1ccccc1COc1ccc(Nc2ncnc3ccc(-c4nnc(C(F)(F)F)o4)cc23)cc1Cl`, for which the result was inactive.

As for `O=C(Nc1ccc([N+](=O)[O-])cc1)c1nn(-c2ccccc2)cc1N=Cc1cccc(O)c1`, the result was inactive.

In the case of `Cc1cccc2[nH]c(-c3ccc(-c4ccc(NC(=O)N[C@@H]5C[C@H]5c5ccccc5)cc4)cc3)nc12`, the result was inactive.

For the compound `O=c1cc(NCCCCNCc2ccc(Br)c(Br)c2)[nH]c2ccccc12`, the outcome was inactive.

For the compound `O=S1N=C(NCCCN(Cc2cccs2)c2ccccn2)C(NCc2ccccc2)=N1` (stereo not given), the outcome was inactive.

`COc1ccccc1NC(=O)NC1CCN(CCCCCNC(=O)/C=C/c2ccc(Cl)c(Cl)c2)CC1`: the outcome was inactive.

For the compound `CC(=O)Oc1cc(C)ccc1C1CCN(CCCCNC(=O)c2ccc(-c3ccc(C(F)(F)F)cc3)cc2)CC1`, the result was inactive.

With `O=c1cc(NCCCNCc2csc(Br)c2Sc2ccc(Cl)cc2)[nH]c2ccccc12`, the outcome was inactive.

On to `Cc1cccc2[nH]c(-c3ccc(-c4cccc(NC(=O)Nc5ccsc5)c4)s3)nc12`, for which the result was inactive.

Consider `CCCCCCP(=O)(COc1ccc(CCN(CC(O)COc2cccc3[nH]c(C(N)=O)cc23)CC(O)COc2cccc3[nH]c(C(N)=O)cc23)cc1)OCCCC` (stereo not given), for which the outcome was inactive.

As for `COc1ccc(-c2csc3ncnc(Cl)c23)cc1`, the result was inactive.

With `C[C@H](Cc1ccc(Oc2ccc(C[C@@H](C)NC[C@H](O)c3cccc(Cl)c3)cc2)cc1)NC[C@H](O)c1cccc(Cl)c1`, the result was inactive.

Turning to `CCCCCCCN1CC[C@@H](CCCc2ccnc3ccc(OCCN4CCNCC4)cc23)[C@@H](CC)C1`, the result was inactive.

For `O=C(Cc1ccc(-c2ccccc2)cc1)N[C@H]1CCN(Cc2ccc(OCCCN3CCCCC3)cc2)C1`, the outcome was inactive.

On to `Cc1cc(C)n(-c2nc(Nc3cccc(C(F)(F)F)c3)nc(-n3nc(C)cc3C)n2)n1`, for which the outcome was inactive.

Consider `O=C(NCc1cccc(F)c1)Nc1cccc(-c2ccc(-c3nc4ccc(F)cc4[nH]3)cc2)c1`, for which the outcome was inactive.

`NC(=O)C1CCN(Cc2cccc(-c3ccc(-c4nc5ccc(C(F)(F)F)cc5[nH]4)cc3)c2)CC1`: the result was inactive.

Take `CCCC[C@@H](C(=O)NCCc1ccc(Cl)cc1)N1C(=O)CCC1C(=O)Nc1ccc(Cl)c(Cl)c1` (stereo not given in full): the result was inactive.

As to `Nc1ncc(-c2ccc(F)cc2)c2ccc(-c3cccc(F)c3)cc12`, the outcome was inactive.

Turning to `c1ccc(CCNCc2ccc(-c3cccc(-c4nc5ccccc5[nH]4)c3)cc2)nc1`, the result was inactive.

Turning to `CCCCN1CCN(CCCCNc2c3ccccc3nc3ccccc23)CC1`, the outcome was inactive.

Regarding `CCCCCCN1CCCN(Cc2ccc(C(=O)Nc3ccc(Cl)cc3)cc2)CC1`, the result was inactive.

As for `COc1ccc(-c2cccc(NC(=O)c3ccc(C#N)cc3)c2)cc1CN1CCCN(C)CC1`, the result was inactive.

Turning to `CCCCCN1CCCC(NS(=O)(=O)c2ccc(C(=O)Nc3ccc(C(F)(F)F)cc3)cc2)C1` (stereo not given), the outcome was inactive.

For the compound `Cc1cc(O)c(CN(C)Cc2ccc(N(C)C)cc2)cc1C(C)C`, the result was inactive.

In the case of `CNC(=O)CSc1nnc(-c2ccc(C)cc2)c(-c2ccc(C)cc2)n1`, the result was inactive.

With `Cc1cc(C)c(NC(=O)NC2CCN(CCCCCNC(=O)/C=C/c3ccc(Cl)c(Cl)c3)CC2)c(C)c1`, the result was inactive.

As for `Cn1c(=O)n(C)c2cc(CNCCNc3ccnc4cc(Cl)ccc34)ccc21`, the outcome was inactive.

Turning to `CC(OC(=O)c1ccc(C(=O)NCC2CC2)cc1)C(C)(C)C` (stereo not given), the outcome was inactive.

For the compound `CCc1c(CCNCCCCCCNCCc2ccc([N+](=O)[O-])cc2)ccc(O)c1O`, the result was inactive.

For `CS(=O)(=O)c1ccc(CCNCc2ccc(-c3cccc(-c4nc5ccccc5[nH]4)c3)cc2)cc1`, the outcome was inactive.

As to `CC[C@H](C)CNC(=O)c1cncc(-c2cccc(CNCCCc3ccccc3)c2)c1`, the result was inactive.

Take `Cc1cccc2[nH]c(-c3ccc(-c4cccc(NC(=O)c5ccncc5)c4)cc3)nc12`: the outcome was inactive.

As for `Cc1cc2nc(/N=C(\N)NC(=O)NC3CCCCC3)nc(C)c2cc1C`, the result was inactive.

`CN1CCN(CCCN(Cc2ccc(-c3cccc(CNC4CCCC4)c3)cc2)C(=O)/C=C/c2ccccc2)CC1`: the result was inactive.

Take `CCNc1cc(C(=O)N[C@@H](Cc2ccccc2)[C@H](O)CNC2CCC(C(C)(C)C)CC2)cc(N2CCCC2=O)c1` (stereo not given in full): the outcome was inactive.

As to `CC(=O)Nc1ccc(C(=O)Nc2ccc(-c3cccc(-c4nc5ccccc5[nH]4)c3)cc2)cn1`, the outcome was inactive.

On to `Cc1cc2c(cc1C(F)(F)F)N(C(=O)Nc1cccc(C(=O)NC3CCN(Cc4ccccc4)CC3)c1)CC2`, for which the outcome was inactive.

Consider `Fc1ccc2nc(-c3cccc(-c4cccc(CNCCc5ccncc5)c4)c3)[nH]c2c1`, for which the outcome was inactive.
